In PubChem BioAssay:
The source made the active and inactive calls.

Legend:
[1] = binders of probe aFSTL3 on microarray, primary screen, stem cell growth factor project, biochemical, small-molecule microarray, fluorescence 635/667 (AID 1064); conditions: higher = more signal;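 also: measures binding of the biotinylated anti-FSTL3 antibody to printed compounds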
[2] = binders from COS7 lysate, DM2A8 probe, primary screen, torsin A project, cell lysate, small-molecule microarray, fluorescence 635/667 (AID 1065); conditions: higher = more signal, COS7 lysate expressing mutant human TOR1A
[3] = binders of probe aFGF2 on microarray, primary screen, stem cell growth factor project, biochemical, small-molecule microarray, fluorescence 635/667 (AID 1067); conditions: higher = more signal;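 also: measures binding of biotinylated aFGF2 protein to printed compounds on slides; z-score merges feature fluorescence and signal-to-noise across triplicate slides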
[4] = binders of probe aFGF10 on microarray, primary screen, stem cell growth factor project, biochemical, small-molecule microarray, fluorescence 635/667 (AID 1071); conditions: higher = more signal;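 also: score merges 667 nm spot intensity and signal to noise from triplicate slides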
[5] = target: Neurogenic locus notch homolog protein 2 (Homo sapiens) (UniProt Q04721); experiment: Notch2 binders on small-molecule microarrays, primary screen, biochemical, small-molecule microarray, 635 nm fluorescence, stem cell growth factors (AID 1073); conditions: Notch2 binding, higher = more signal
[6] = target: Pro-neuregulin-1, membrane-bound isoform (Homo sapiens) (UniProt Q02297); experiment: NRG1 binders on small-molecule microarrays, primary screen, psychiatric disease protein project, biochemical, small-molecule microarray, fluorescence 635/667 (AID 1075); conditions: NRG1 binding, 635 nm fluorescence, higher = more signal;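 also: score combines 667 nm spot fluorescence with signal to noise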
[7] = system: Neuregulin-1 EGF-like domain; experiment: binders of neuregulin-1 EGF-like domain, primary screen, biochemical, small-molecule microarray, 635 nm fluorescence (AID 1081); conditions: small-molecule microarray binding, higher = more signal;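 also: binding of the protein to compounds printed on small-molecule microarray slides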
[8] = FRG1 promoter luciferase signal modulators, primary screen, FRG1 inhibition for FSHD, cell-based, C2C12 myotubes, firefly/Renilla luciferase, luminescence (AID 1084); conditions: higher = more signal, called active from +8 up or from −8 down
[9] = binders of probe aFST on microarray, primary screen, stem cell growth factor project, biochemical, small-molecule microarray, fluorescence 635/667 (AID 1086); conditions: higher = more signal;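 also: score merges 667 nm fluorescence with signal-to-noise of each printed compound spot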
[10] = binders of probe aHhip on microarray, primary screen, stem cell growth factor project, biochemical, small-molecule microarray, fluorescence 635/667 (AID 1087); conditions: higher = more signal;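 also: score merges spot fluorescence at 667nm with spot signal to noise ratio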

Neurogenic locus notch homolog protein 2 (Homo sapiens), sequence (Q04721 whole entry, looked up, canonical isoform): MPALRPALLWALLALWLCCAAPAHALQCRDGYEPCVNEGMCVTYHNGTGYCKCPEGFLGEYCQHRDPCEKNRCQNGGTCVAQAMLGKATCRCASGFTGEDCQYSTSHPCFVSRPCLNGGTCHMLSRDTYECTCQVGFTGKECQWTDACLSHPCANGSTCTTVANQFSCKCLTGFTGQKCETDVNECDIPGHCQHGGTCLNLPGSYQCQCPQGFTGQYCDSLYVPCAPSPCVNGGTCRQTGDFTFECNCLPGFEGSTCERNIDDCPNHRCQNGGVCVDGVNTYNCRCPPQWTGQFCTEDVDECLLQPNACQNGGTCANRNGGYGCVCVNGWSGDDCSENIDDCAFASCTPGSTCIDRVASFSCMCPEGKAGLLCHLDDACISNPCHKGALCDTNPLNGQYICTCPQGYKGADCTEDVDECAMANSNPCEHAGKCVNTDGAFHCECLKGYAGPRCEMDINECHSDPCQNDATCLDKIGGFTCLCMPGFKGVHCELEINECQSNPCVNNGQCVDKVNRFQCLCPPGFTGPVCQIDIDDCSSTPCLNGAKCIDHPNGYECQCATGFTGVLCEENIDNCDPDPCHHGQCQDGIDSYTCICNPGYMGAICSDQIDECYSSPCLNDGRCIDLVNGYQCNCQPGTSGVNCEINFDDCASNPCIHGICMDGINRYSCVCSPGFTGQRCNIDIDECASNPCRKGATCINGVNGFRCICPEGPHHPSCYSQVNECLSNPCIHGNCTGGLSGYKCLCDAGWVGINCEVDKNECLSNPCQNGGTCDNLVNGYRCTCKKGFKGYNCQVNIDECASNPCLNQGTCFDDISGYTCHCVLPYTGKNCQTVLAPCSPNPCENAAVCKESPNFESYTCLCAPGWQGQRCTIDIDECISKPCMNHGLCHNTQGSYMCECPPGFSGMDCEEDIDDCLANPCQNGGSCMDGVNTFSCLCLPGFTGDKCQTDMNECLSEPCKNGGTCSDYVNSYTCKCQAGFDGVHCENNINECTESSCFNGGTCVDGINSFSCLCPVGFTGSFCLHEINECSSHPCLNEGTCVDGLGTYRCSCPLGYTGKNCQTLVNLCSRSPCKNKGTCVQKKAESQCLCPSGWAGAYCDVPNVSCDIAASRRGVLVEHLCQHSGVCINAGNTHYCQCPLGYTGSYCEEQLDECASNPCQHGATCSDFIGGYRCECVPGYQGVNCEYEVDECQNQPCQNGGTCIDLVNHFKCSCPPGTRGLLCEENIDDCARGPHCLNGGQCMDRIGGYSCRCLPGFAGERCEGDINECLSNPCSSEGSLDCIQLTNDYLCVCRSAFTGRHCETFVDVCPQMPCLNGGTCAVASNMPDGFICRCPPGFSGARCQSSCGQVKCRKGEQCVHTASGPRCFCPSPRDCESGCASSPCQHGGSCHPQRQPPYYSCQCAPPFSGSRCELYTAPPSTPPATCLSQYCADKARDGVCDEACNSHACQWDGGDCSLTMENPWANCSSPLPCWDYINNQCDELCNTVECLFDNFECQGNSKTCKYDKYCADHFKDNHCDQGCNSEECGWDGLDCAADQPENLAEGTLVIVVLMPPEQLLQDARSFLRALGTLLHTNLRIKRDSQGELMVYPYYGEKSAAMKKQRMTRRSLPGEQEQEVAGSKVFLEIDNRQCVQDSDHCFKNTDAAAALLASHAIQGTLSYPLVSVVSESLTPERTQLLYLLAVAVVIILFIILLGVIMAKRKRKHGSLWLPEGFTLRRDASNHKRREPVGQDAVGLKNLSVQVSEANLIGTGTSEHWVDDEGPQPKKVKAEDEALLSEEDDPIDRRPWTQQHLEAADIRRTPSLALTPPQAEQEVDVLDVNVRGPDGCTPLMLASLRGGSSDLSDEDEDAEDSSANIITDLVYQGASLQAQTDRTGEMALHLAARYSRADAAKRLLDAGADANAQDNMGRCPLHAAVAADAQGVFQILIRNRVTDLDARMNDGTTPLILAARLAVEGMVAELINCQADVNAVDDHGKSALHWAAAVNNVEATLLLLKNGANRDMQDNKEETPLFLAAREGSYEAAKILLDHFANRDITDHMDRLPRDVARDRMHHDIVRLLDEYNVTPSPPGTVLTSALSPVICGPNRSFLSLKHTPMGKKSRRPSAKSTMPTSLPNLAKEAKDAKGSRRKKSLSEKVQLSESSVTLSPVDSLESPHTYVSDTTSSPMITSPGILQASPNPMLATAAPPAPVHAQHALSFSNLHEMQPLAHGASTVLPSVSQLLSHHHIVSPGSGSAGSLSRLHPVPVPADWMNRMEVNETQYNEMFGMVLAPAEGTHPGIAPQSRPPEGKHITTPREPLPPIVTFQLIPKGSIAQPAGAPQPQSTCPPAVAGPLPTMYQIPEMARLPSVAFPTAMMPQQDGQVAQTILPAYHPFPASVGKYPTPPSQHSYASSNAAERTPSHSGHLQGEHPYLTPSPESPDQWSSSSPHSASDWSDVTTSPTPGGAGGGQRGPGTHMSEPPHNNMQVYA
Pro-neuregulin-1, membrane-bound isoform (Homo sapiens), sequence (Q02297 whole entry, looked up, the tested form may be a part, canonical isoform): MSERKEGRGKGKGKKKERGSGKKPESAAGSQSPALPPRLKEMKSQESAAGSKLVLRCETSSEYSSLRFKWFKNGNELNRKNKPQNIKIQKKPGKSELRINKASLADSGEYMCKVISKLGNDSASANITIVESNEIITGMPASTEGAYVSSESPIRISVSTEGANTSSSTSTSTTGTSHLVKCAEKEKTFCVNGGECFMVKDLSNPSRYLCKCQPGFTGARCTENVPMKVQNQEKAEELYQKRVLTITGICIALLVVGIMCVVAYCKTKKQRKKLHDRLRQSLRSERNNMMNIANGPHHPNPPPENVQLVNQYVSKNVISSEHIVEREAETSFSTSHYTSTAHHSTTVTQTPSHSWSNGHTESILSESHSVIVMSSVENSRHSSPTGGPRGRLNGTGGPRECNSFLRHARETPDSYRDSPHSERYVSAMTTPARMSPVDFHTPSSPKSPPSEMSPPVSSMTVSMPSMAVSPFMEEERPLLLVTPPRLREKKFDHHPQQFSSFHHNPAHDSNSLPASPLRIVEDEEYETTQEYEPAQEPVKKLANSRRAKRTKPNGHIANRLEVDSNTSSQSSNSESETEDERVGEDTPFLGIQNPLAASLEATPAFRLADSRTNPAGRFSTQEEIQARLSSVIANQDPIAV

Structure (SMILES)	composite z-score [1]	composite z-score [2]	composite z-score [3]	composite z-score [4]	composite z-score [5]	composite z-score [6]	composite z-score [7]	z-score [8]	composite z-score [9]	composite z-score [10]
CN1C=C(C(=O)OCCS(C)(=O)=O)C(C(=O)OCCS(C)(=O)=O)=CC(CCCO)=CC1c1ccc(CN2CCCC2)cc1 (stereo not given)	0.316	0.156	0.0126	1.11	1.25	2.02	1.35	0.226 (inactive)	1.65	0.0053
CC(C)C[C@@H]1NC(=O)[C@H]2C[C@@H](C(=O)NCCCCCNC(=O)CS)[C@@H](c3ccc(O)cc3)N2C1=O	-0.208	0.929	0.283	0.834	0.74	1	1.3	-0.232 (inactive)	0.0724	-0.236
NC(=O)NCC#Cc1ccc2c(c1)[C@]1(C(=O)N2)[C@H](C(=O)Nc2nc3ccccc3s2)[C@H]2C(=O)O[C@H](c3ccccc3)[C@H](c3ccccc3)N2[C@@H]1c1ccc(OCCO)cc1	0.155	-0.164	0.0526	0.331	0.614	-0.029	-0.895	2.13 (inactive)	0.99	-0.347
CC(C)(C)OC(=O)CC[C@]1(C(=O)N2CCOCC2)N=C(c2ccc(OCCCO)cc2)O[C@H]1c1ccccc1CN=[N+]=[N-]	0.912	1.03	-0.0296	0.286	0.684	1.26	1.5	1.57 (inactive)	0.474	0.113
C=CCNC(=O)[C@@H]1[C@H]2C(=O)O[C@H](c3ccccc3)[C@H](c3ccccc3)N2[C@H](c2ccc(O)cc2)[C@@]12C(=O)Nc1ccc(C#CC3(O)CCCCCC3)cc12	-0.258	0.102	-0.1	0.434	0.469	0.606	0.979	0.273 (inactive)	-0.0976	-0.0391
COC(=O)c1c(CC[C@@H](CO)NC(=O)N[C@@H](Cc2ccccc2)Cn2cc(-c3cncn3C)nn2)oc(C(C)=O)c1C(=O)OC	-0.42	0.259	-0.129	0.716	-0.451	1.67	1.29	0.691 (inactive)	0.0625	-0.0401
C=CC(CO)NC(=O)OCC1c2ccccc2-c2ccccc21 (stereo not given)	-0.165	0.96	-0.178	0.282	0.342	0.147	0.256	-0.113 (inactive)	0.0613	-0.217
